CYP2C9 act: human CYP2C9 activators, primary screen, biochemical, luminescence; 96,000 compounds, 1.4% hits; activation factor at 5 µM; Cytochrome P450 2C9 (Homo sapiens), P11712; AID 1024, 2008; recombinant CYP2C9, luciferin-H conversion; hits give high values; factor 1 = untreated enzyme, 0 = blocked;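 active means activation factor of 2 or more for CYP2C9 at a 5 µM dose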;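 further: 0 = sulfaphenazole-blocked wells and 1 = vehicle-only wells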
Target sequence (P11712 whole entry, looked up): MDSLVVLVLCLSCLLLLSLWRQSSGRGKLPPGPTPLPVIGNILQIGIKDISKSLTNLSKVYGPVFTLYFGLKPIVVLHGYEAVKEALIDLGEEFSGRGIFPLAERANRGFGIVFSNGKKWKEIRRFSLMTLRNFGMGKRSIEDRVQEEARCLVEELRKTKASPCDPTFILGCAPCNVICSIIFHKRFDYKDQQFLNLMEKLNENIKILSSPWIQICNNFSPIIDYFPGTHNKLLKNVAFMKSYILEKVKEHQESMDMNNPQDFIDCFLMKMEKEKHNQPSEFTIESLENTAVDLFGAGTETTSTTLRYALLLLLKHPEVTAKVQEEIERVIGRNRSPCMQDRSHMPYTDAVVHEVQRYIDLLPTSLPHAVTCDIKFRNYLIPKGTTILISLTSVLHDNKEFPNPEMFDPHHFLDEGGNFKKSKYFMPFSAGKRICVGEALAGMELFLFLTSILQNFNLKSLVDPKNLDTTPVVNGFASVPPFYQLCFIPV
CYP2C19 inh: blockers of cytochrome P450 2C19 activity – biochemical, luminescence, ADME assay, primary screen; P33261; CYP2C19 Supersomes, luciferin-H EGE luminescence, 30 min; inhibition, % at 5 µM; 96,000 compounds, 21% hits;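 active means CYP2C19 inhibition above a set limit at 5 µM in the primary screen, cut at about 50% in these data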;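 further: plate controls were negative control wells for no effect and 2.5 mM tranylcypromine positive control for full effect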
Cav32 inh: Cav3.2 calcium influx blockers – cell-based, Fluo-4 calcium fluorescence, FDSS, MLSMR library, primary screen. Cav3.2-expressing cells; hits give low values. B-score at 10 µM. 100,000 compounds, 4% hits. AID 449739, 2010;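 active means single-dose well whose peak fluorescence ratio is a statistical outlier from its plate by either plate-standardised score or position-corrected B-score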
CYP2C19 act: human CYP2C19 activators, primary screen, biochemical, luminescence; recombinant CYP2C19, luciferin-H EGE luminescence; hits give high values; 0 = fully inhibited enzyme, 1 = untreated enzyme; Cytochrome P450 2C19 (Homo sapiens), P33261; 96,000 tested, under 10 active; activation factor at 5 µM;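 active means activation factor of at least 2 at 5 µM in the primary screen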;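 further: 0 = wells with 2.5 mM tranylcypromine and 1 = vehicle-only wells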
CYP2C9 inhib: blockers of cytochrome P450 2C9 activity – biochemical, luminescence, ADME assay, primary screen; P11712; CYP2C9 Supersomes, luciferin-H conversion; inhibition, % at 5 µM; 96,000 compounds, 20% hits; AID 777, 2007;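 active means blocking of liver enzyme CYP2C9 beyond about 50% at 5 µM, limit read from the data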
* = called active by the depositor. An excerpt weighted towards active compounds, which were near 27% of everything screened.

Screening Cn1ncc(C#N)c1NC(=O)C1CC(c2c(F)cccc2Cl)=NO1 (stereo not given) returned CYP2C9 act 0.3, CYP2C19 inh 76.8*, Cav32 inh 0.74, CYP2C19 act 0.2 and CYP2C9 inhib 71.7*.
CC(C)c1onc(C(=O)N2CCN(Cc3ccccc3)CC2)c1[N+](=O)[O-] was read as Cav32 inh 0.0369.
For NC(=O)c1cc2ccc(O)cc2oc1=NCc1ccccc1 the results were Cav32 inh -7.65*.
Cc1ccc(-n2ncc3c(NCCCn4ccnc4)ncnc32)c(C)c1 was read as CYP2C9 act 0.2, CYP2C19 inh 72.7*, Cav32 inh 2.03, CYP2C19 act 0.3 and CYP2C9 inhib 79.5*.
For Cc1nn(C(C)c2n[nH]c(=S)n2-c2cccc(Cl)c2)c(C)c1[N+](=O)[O-] (stereo not given) the results were Cav32 inh 0.546.
Screening Cc1ccc(O)c(NC(=S)NC(=O)c2ccc(-c3ccc(Cl)cc3)o2)c1 returned Cav32 inh -0.859.
`CCOc1ccc(-c2nc(CSCC(=O)N3CCN(c4cccc(OC)c4)CC3)c(C)o2)cc1` gave CYP2C9 act 0.1, CYP2C19 inh 83.4*, Cav32 inh -2.54, CYP2C19 act 0.2 and CYP2C9 inhib 94.2*.
`COc1ccc(CNC(=O)C2COc3ccccc3O2)c(OC)c1` (stereo not given) gave CYP2C9 act 0.9, CYP2C19 inh 77.8*, CYP2C19 act 0.2 and CYP2C9 inhib 5.4.
For COc1ccc(S(=O)(=O)Nc2ccc(F)cc2)cc1N(C)S(=O)(=O)c1ccc(Cl)cc1 the results were CYP2C9 act 0.3, CYP2C19 inh 52.3*, Cav32 inh -4.99*, CYP2C19 act 0.5 and CYP2C9 inhib 66.8*.
CCCOC(=O)CSC1=C(C#N)C(c2ccccc2OCC)C(C#N)C(=O)N1 (stereo not given) was read as CYP2C9 act 0.3, CYP2C19 inh 43.4, Cav32 inh -1.01, CYP2C19 act 0.6 and CYP2C9 inhib 66.8*.
Screening CC(=O)Nc1ccc(OCC(O)CN2CCN(c3ccc(Cl)cc3)CC2)cc1 (stereo not given) returned Cav32 inh 0.519.
For O=C(NCCCN1CCOCC1)C(C(=O)c1ccccc1)n1ccccc1=O (stereo not given) the results were CYP2C9 act 0.9, CYP2C19 inh 4.5, Cav32 inh 1.12, CYP2C19 act 1 and CYP2C9 inhib 5.6.
For COc1ccccc1OCCC(=O)OCCN1C(=O)c2ccccc2C1=O the results were CYP2C9 act 0.9, CYP2C19 inh 56.1*, Cav32 inh 0.199, CYP2C19 act 0.4 and CYP2C9 inhib 13.4.
For Cc1nnc(C)c2c(C)n(Cc3ccc4c(c3)OCO4)c(C)c12 the results were CYP2C9 act 0.8, CYP2C19 inh 39.8, Cav32 inh -0.655, CYP2C19 act 0.6 and CYP2C9 inhib 17.9.
Screening COc1ccc(C2C(C(=O)Nc3ccccc3)=C(C)N=C3SCC(=O)N32)cc1 (stereo not given) returned Cav32 inh -9.93*.
`O=C(NCCCn1ccnc1)c1cc(-c2ccc(Cl)cc2)nc2ccccc12` gave CYP2C9 act 0, CYP2C19 inh 89.9*, Cav32 inh 0.834, CYP2C19 act 0.1 and CYP2C9 inhib 98.3*.
`Cc1onc(-c2ccccc2Cl)c1C(=O)NCc1ccccn1` gave CYP2C9 act 0.9, CYP2C19 inh 46.6, Cav32 inh 0.248, CYP2C19 act 0.5 and CYP2C9 inhib 8.3.
CC1CCC(C(=O)c2c(O)c3ccccc3oc2=O)CC1 (stereo not given) was read as CYP2C9 act 0.8, CYP2C19 inh -3.3, Cav32 inh -3.6, CYP2C19 act 1 and CYP2C9 inhib 23.5.
Screening Cn1cccc1Cc1nnc(SCC(=O)NC2CCCCC2)n1-c1ccc(F)cc1 returned CYP2C9 act 1.1, CYP2C19 inh -3.0, Cav32 inh -0.509, CYP2C19 act 1 and CYP2C9 inhib -12.9.
Screening COc1ccc(/C(C)=N\n2cnnc2)cc1 returned CYP2C9 act 1.2, CYP2C19 inh -8.1, Cav32 inh -0.796, CYP2C19 act 1.1 and CYP2C9 inhib -22.0.
For CCOCC(=O)Nc1nc2ccc(C)cc2s1 the results were Cav32 inh -0.913.
Screening COC(=O)c1ccccc1NC(=O)CN1CCC(NC(=O)c2ccccc2C)CC1 returned CYP2C9 act 0.5, CYP2C19 inh 82.4*, Cav32 inh 1.73, CYP2C19 act 0.2 and CYP2C9 inhib 53.9*.
For O=C(Nc1ccc(Cl)c(Cl)c1)OCc1cnc(Cl)s1 the results were CYP2C9 act 0.9, CYP2C19 inh 14.2, Cav32 inh 0.0165, CYP2C19 act 0.9 and CYP2C9 inhib 13.2.
For N#CC(c1ccc(Cl)nn1)c1ccc(Cl)cc1Cl (stereo not given) the results were CYP2C9 act 0.6, CYP2C19 inh 96.1*, Cav32 inh -0.258, CYP2C19 act 0 and CYP2C9 inhib 38.6.
COC(=O)c1ccccc1NC(=O)COC(=O)c1ccc(C)c(NC(=O)c2ccco2)c1 was read as CYP2C9 act 0.3, CYP2C19 inh 56.8*, Cav32 inh -1.13, CYP2C19 act 0.4 and CYP2C9 inhib 75.0*.
`O=C1c2ccccc2C(=O)N1c1ccc(S(=O)(=O)N2CCN(c3ccccc3)CC2)cc1` gave CYP2C9 act 0.9, CYP2C19 inh 5.9, Cav32 inh 0.878, CYP2C19 act 0.9 and CYP2C9 inhib 14.6.
Cc1cccc(OCCn2c(CCCO)nc3ccccc32)c1 was read as CYP2C9 act 0.3, CYP2C19 inh 90.9*, Cav32 inh -2.73, CYP2C19 act 0.1 and CYP2C9 inhib 68.3*.
Screening CCOC(=O)CCCOC(=O)c1ccc(S(=O)(=O)N(C)C)cc1 returned Cav32 inh -0.061.
For c1ccc(C2=Nn3c(nnc3-c3n[nH]c4c3CCC4)SC2)cc1 the results were CYP2C9 act 0.9, CYP2C19 inh 49.6, CYP2C19 act 0.5 and CYP2C9 inhib 11.1.
`COc1cc(CC(=O)Oc2ccc3c(c2)OCO3)cc(OC)c1OC` gave CYP2C9 act 1.2, CYP2C19 inh -16.9, Cav32 inh 0.061, CYP2C19 act 1.2 and CYP2C9 inhib -18.2.
Screening CCN(CC)CCCNC(=O)Cc1c(C(=O)O)n(C)c2ccccc12 returned CYP2C9 act 1.2, CYP2C19 inh -0.5, Cav32 inh 1.19, CYP2C19 act 1 and CYP2C9 inhib -18.3.
Screening O=c1c2ccccc2c(/C=N/n2cnnc2)c(O)n1-c1ccccc1F returned CYP2C9 act 0.4, CYP2C19 inh -2.6, Cav32 inh -0.884, CYP2C19 act 1 and CYP2C9 inhib 58.3*.
Screening CCOC(=O)CC(=O)CSc1nc2c(c(C)c1C#N)CCC2 returned CYP2C9 act 0.8, CYP2C19 inh 24.4, CYP2C19 act 0.8 and CYP2C9 inhib 16.2.

Screening data as filed in PubChem BioAssay.
